Source: the supplement of paper PMC7156485
Where “and” joins values, the source holds several entries; their conditions need not be identical. Equal values may be shown once.

Key:
Settings in all cases: concentration: 10 µM; 24 h
[1] = system: HCC1569; assay: cell number relative to DMSO (% of DMSO); higher = more cells (less growth inhibition / toxicity)
How it was run: (§1)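 In 384-well plates holding 800 HCC1569 or TDF cells per well in RPMI with 10% FBS, compounds were tested at 10 µM for 24 h at 37 °C in triplicate. Fixation used 3.7% formaldehyde. Staining used a rabbit anti-H1.0 antibody with an AlexaFluor 647 secondary, plus DAPI. Each value, H1.0 nuclear intensity or cell number, is a median of replicates shown as percent of the plate control, and HCC1569 values were smoothed for positional effects.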

[2] = system: TDF; assay: as above
How it was run: as §1

[3] = system: TDF; assay: H1.0 immunofluorescence intensity relative to DMSO (% of DMSO); higher = stronger H1.0 induction, active = 120 or more
How it was run: as §1

[4] = system: HCC1569; assay: H1.0 immunofluorescence intensity relative to DMSO (% of DMSO); higher = stronger H1.0 induction, active = 140 or more
How it was run: as §1
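For H1.0 immunofluorescence intensity relative to DMSO in this document: TDF is a line of transformed human dermal fibroblasts of mesenchymal origin.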
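For cell number relative to DMSO in this document: TDF denotes transformed human dermal fibroblasts of mesenchymal origin.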

Row | SMILES | cell number [1] | cell number [2] | H1.0 immunofluorescence intensity [3] | H1.0 immunofluorescence intensity [4]
1 | CCCCCC(=O)CCC1C(O)CC(O)C1CC=CCCCC(=O)O (stereo not drawn) [13,14-Dihydro-15-keto-prostaglandin F2a] | 99.9 | 94 | 90.1 (inactive) | 98.2 (inactive)
2 | CC(c1cc2ccccc2s1)N(O)C(N)=O (stereo not drawn) [Zileuton] | 102 | 98.4 | 94.2 (inactive) | 101 (inactive)
3 | COC(=O)CCc1ccc(OCC(O)CNC(C)C)cc1 (stereo not drawn) [Esmolol] | 100 | 95.1 | 101 (inactive) | 91.9 (inactive)
4 | Cl.OC(CCN1CCCCC1)(c1ccccc1)C1CCCCC1 (stereo not drawn) [Trihexyphenidyl hydrochloride] | 103 | 104 | 94 (inactive) | 75.4 (inactive)
5 | COc1ccc2cc3[n+](cc2c1OC)CCc1cc2c(cc1-3)OCO2.Cl | 99.4 | 77.9 | 97.4 (inactive) | 101 (inactive)
6 | NC(=O)c1cnccn1 [Pyrazinecarboxamide] | 102 | 106 | 94.2 (inactive) | 110 (inactive)
7 | N#CC(=C(N)Sc1ccccc1N)C(C#N)=C(N)Sc1ccccc1N | 102 and 101 | 95.9 and 96.9 | 94 (inactive) and 88.9 (inactive) | 108 (inactive) and 98.1 (inactive)
8 | CN(CC=CC#CC(C)(C)C)Cc1cccc2ccccc12.Cl | 96.4 | 105 | 101 (inactive) | 98.4 (inactive)
9 | CC1CS(=O)(=O)CCN1/N=C/c1ccc([N+](=O)[O-])o1 (stereo not drawn) | 96.4 | 102 | 98.5 (inactive) | 95.5 (inactive)
10 | NC(N)=S [Thiourea] | 100 | 108 | 92.6 (inactive) | 99.6 (inactive)
11 | CCCCC(=O)O[C@]1(C(=O)CO)[C@@H](C)C[C@H]2[C@@H]3CCC4=CC(=O)C=C[C@]4(C)[C@@]3(F)[C@@H](O)C[C@@]21C | 96.4 | 106 | 87.6 (inactive) | 103 (inactive)
12 | CC[C@H](C)C(=O)O[C@H]1C[C@H](O)C=C2C=C[C@H](C)[C@H](CC[C@@H](O)C[C@@H](O)CC(=O)[O-])[C@H]21.[Na+] | 101 | 93.2 | 95.9 (inactive) | 98.1 (inactive)
13 | O=C(NCCN1CCC(n2c(=O)[nH]c3cc(Cl)ccc32)CC1)c1ccc(F)cc1 | 91.9 | 98 | 96.6 (inactive) | 99.5 (inactive)
14 | O=C(O)c1cc2cc(F)ccc2[nH]1 [5-Fluoroindole-2-carboxylic acid] | 99.3 | 89 | 102 (inactive) | 98.6 (inactive)
15 | O=C(c1ccc(C(=O)N2CCC(N3CCCC3)CC2)c(Nc2ccccc2)c1)N1CCC(N2CCCC2)CC1 | 99.8 | 104 | 86.5 (inactive) | 102 (inactive)
16 | O=C1Nc2ccc(Cl)cc2C(C#CC2CC2)(C(F)(F)F)O1 (stereo not drawn) [Efavirenz] | 101 | 98.5 | 97.6 (inactive) | 111 (inactive)
17 | CCCC1CC(C(=O)NC(C(C)Cl)C2OC(SC)C(O)C(O)C2O)N(C)C1.Cl (stereo not drawn) [Clindamycin.HCl] | 111 | 110 | 106 (inactive) | 91.3 (inactive)
18 | Cc1ccc(C(=O)Nc2ccc(S(=O)(=O)[O-])c3cc(S(=O)(=O)[O-])cc(S(=O)(=O)[O-])c23)cc1NC(=O)c1cccc(NC(=O)Nc2cccc(C(=O)Nc3cc(C(=O)Nc4ccc(S(=O)(=O)[O-])c5cc(S(=O)(=O)[O-])cc(S(=O)(=O)[O-])c45)ccc3C)c2)c1 [Suramin] | 94.4 | 86.9 | 96.7 (inactive) | 107 (inactive)
19 | CNC1C(O)C(NC)C2OC3(O)C(=O)CC(C)OC3OC2C1O.Cl.Cl (stereo not drawn) [Spectinomycin.2HCl] | 98.8 | 106 | 94.4 (inactive) | 100 (inactive)
20 | CN(C)CCCN1c2ccccc2CCc2ccccc21.Cl [Imipramine hydrochloride] | 108 | 98.4 | 97.2 (inactive) | 105 (inactive)
21 | CCN1CCN(C(=O)NC(C(=O)NC2C(=O)N3C2SC(C)(C)C3C(=O)O)c2ccccc2)C(=O)C1=O (stereo not drawn) [Piperacillin] | 101 | 100 | 95.4 (inactive) | 119 (inactive)
22 | CCCCCCCCCCCCCC=CC(O)C(CO)NC(C)=O (stereo not drawn) [C2 Ceramide] | 101 | 107 | 94.8 (inactive) | 102 (inactive)
